HepG2 tox: HepG2 cytotoxicity, counter-screen for TGF-b inhibitors; HepG2 CAGA-GFP viability, ATP luminescence, 18 h; Potency, µM (titrated, usually from 46.1 µM), for the others: at the top dose activity change, negative = cytotoxicity, most hits filed as cytotoxic; 410,000 tested, 0.76% active; note: potency is the fitted concentration of half-maximal effect
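CellTiter-Glo luminescence gave cytotoxicity after 18 hours at 37 degrees C. The cells were HepG2 CAGA-GFP in 1% FBS DMEM, stimulated with 500 pg/mL TGF-beta after compound addition. %Activity was normalised to no-cell wells (complete cell-killing) and DMSO (no toxicity), and curves were fitted and classified.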
S2 tox: reduces viability in counter-screen for ATXN expression inhibitors; S2 cells (HEK-293 line with an ATXN2-luciferase reporter) viability, CellTiter-Fluor protease fluorescence, 24 h; AID 651635; Potency, µM (highest dose often 56.7 µM), usual class: cytotoxic; 400,000 tested, 0.49% active; note: potency is the fitted concentration of half-maximal effect; nearly all actives have a fitted effect of over 40% in size
IL1B secr inh: blocks inflammasome-driven IL-1 beta release; 360,000 tested, 4.7% active; AID 743279; THP-1 LPS/ATP IL-1B secretion, AlphaLISA, 16 h; stronger effect = lower value; activity change, % at 57.5 µM; in the data active = activity change below about -50%; inconclusive = mostly about -30% to -49%; note: % is set by controls: 0 for no effect and ±100 for the full control effect
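Secreted IL-1B measured by AlphaLISA bead assay after 16 h compound exposure of THP-1 cells; compounds (final up to 57.5 uM) added 1 h before LPS (250 ng/mL) and ATP (1.25 mM) stimulation; lower signal means less secretion.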
ATXN2 expr inh: ATXN2 expression inhibition. Potency, µM (doses to about 57 µM), without a hit: top-dose activity change, negative = inhibition, usual class: inhibitors. HEK-293 ATXN2-luciferase reporter, luminescence, 24 h. AID 1745845. 360,000 tested, 0.72% active; note: potency is the fitted concentration of half-maximal effect; % is set by controls: 0 for no effect and ±100 for the full control effect; nearly all actives have a fitted effect of over 55% in size
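ATXN2-luciferase reporter cells (luciferase flanked by upstream and downstream ATXN2 gene portions) were treated 24 h at 37 °C with compounds at up to 57 uM. SteadyGlo luminescence gave expression; GF-AFC fluorescence gave viability.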
TGFb inhibitor: inhibitors of TGF-b signaling | HepG2 CAGA-GFP TGF-b/SMAD3 reporter, GFP fluorescence, 18 h; TGF-beta stimulated, 500 pg/mL final | Potency, µM (titrated, usually from 46.1 µM), for the others: at the top dose activity, negative = inhibition, usual class: inhibitors | 410,000 tested, 1.2% active | AID 588855; note: potency is the fitted concentration of half-maximal effect; % is set by controls: 0 for no effect and ±100 for the full control effect; nearly all actives have a fitted effect of over 65% in size
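Smad-responsive CAGA-GFP expression was quantified in HEPG2 cells exposed to compounds and 500 pg/mL final TGF-beta for 18 h at 37 degrees C; unstimulated wells defined full inhibition.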
An asterisk follows results filed as active; ! = not confirmed by another sample; [ ] = dose if it differs, or a comment. An excerpt weighted towards active compounds, which were near 5.7% of everything screened. Unless noted, calls come from the whole dose curve; as a rule, active = well fitted curve in the direction sought with a large enough effect; inconclusive = small, poorly fitted or top-dose-only effect, or another doubt; inactive = no such curve, though single readings can be large; an effect the other way counts as inactive or inconclusive.

Screening CCN(CC)CCC(=O)N1c2ccccc2CCc2ccc(NC(=O)OC)cc21 returned HepG2 tox -1%, S2 tox inactive, IL1B secr inh -62*, ATXN2 expr inh -21% and TGFb inhibitor inconclusive.
Screening Oc1ccc(N=Nc2nc(-c3ccccc3)c(-c3ccccc3)[nH]2)cc1 returned HepG2 tox -28%, S2 tox 11µM*, IL1B secr inh 0, ATXN2 expr inh 10% and TGFb inhibitor -30%.
CC1=CC(C)(C)N2C(=O)C3(C(C#N)=C(N)Oc4cc(O)ccc43)c3c(C)c(C)cc1c32 (stereo unspecified) was read as HepG2 tox -107%, S2 tox 13µM*, IL1B secr inh -73*, ATXN2 expr inh inconclusive and TGFb inhibitor inconclusive.
`CCC1(C2CCN(C(=O)c3ccccc3C)CC2)NC(=O)N(CCc2scnc2C)C1=O` (stereo unspecified) gave S2 tox inactive.
For Cc1ccc(/C=C2\SC(=S)N(CCC(=O)N3CCOCC3)C2=O)cc1 the results were HepG2 tox -23%, S2 tox inactive, IL1B secr inh 12, ATXN2 expr inh 36% and TGFb inhibitor -1%.
CN(C)CCOc1ccccc1Cc1ccccc1 (tested in a mixture with another compound) was read as S2 tox inactive.
Screening COc1cccc(/C=C2\CCCCC2=O)c1 returned HepG2 tox -29%, S2 tox inactive, IL1B secr inh -80*, ATXN2 expr inh 22% and TGFb inhibitor inconclusive.
`COc1ccc(-c2cn3c(n2)sc2cc(C(=O)NCc4ccccc4)ccc23)cc1` gave HepG2 tox -12% and TGFb inhibitor -16%.
For O=C(Cn1c(=O)c2sccc2n(CC(=O)Nc2ccc(Cl)cc2Cl)c1=O)NCCc1ccccc1 the results were HepG2 tox 1% and TGFb inhibitor -22%.
For N=C(N)SCc1ccc(Cl)c2ccccc12 the results were HepG2 tox -38%, S2 tox inconclusive, IL1B secr inh -101*, ATXN2 expr inh -11% and TGFb inhibitor inconclusive.
`COc1ccc(C2(C(=O)NCC3Cc4cccc(-c5nc(C)cnc5C)c4O3)CCCC2)cc1` (stereo unspecified) gave S2 tox inactive.
`CCCCCCCCCCCCCCCC[n+]1cccc(C(=O)N(CC)CC)c1` gave HepG2 tox 13µM*!, S2 tox 32µM*, IL1B secr inh -63*, ATXN2 expr inh 32µM*! and TGFb inhibitor inconclusive.
Screening c1ccc(CNc2c3ccccc3nc3ccccc23)cc1 returned HepG2 tox -11%, S2 tox inactive, IL1B secr inh -100* and TGFb inhibitor inconclusive.
O=C(CCC1N=C2c3ccccc3N=C(SCc3ccc(F)cc3)N2C1=O)NCCc1ccccc1 (stereo unspecified) was read as HepG2 tox 3% and TGFb inhibitor inconclusive.
For O=C(c1ccc(S(=O)(=O)Cc2ccccc2F)c([N+](=O)[O-])c1)N1CCCCCC1 the results were HepG2 tox 1%, S2 tox inactive, IL1B secr inh -79*, ATXN2 expr inh -20% and TGFb inhibitor inconclusive.
Cc1cc(C)nc(N/N=C/C(Cl)=C/c2ccccc2)n1 was read as HepG2 tox -28%, S2 tox inconclusive, IL1B secr inh -51*, ATXN2 expr inh 31% and TGFb inhibitor 1%.
For COC(=O)c1cc(=O)n(Cc2ccco2)c(=Nc2ccc(F)c(Cl)c2)s1 the results were HepG2 tox -98%, IL1B secr inh -105*, ATXN2 expr inh 28µM* and TGFb inhibitor 13µM*.
For CC(C)(C)OC(=O)N1CCC(c2c(C(=O)N3CCCCC3)cnn2-c2ccccc2Cl)CC1 the results were HepG2 tox -30% and TGFb inhibitor -27%.
Screening Cc1ccc(NC(=O)NCC2CCN(Cc3cc(C)ccc3Cl)CC2)c(C)c1 returned HepG2 tox -1%, S2 tox inactive, IL1B secr inh 9, ATXN2 expr inh inconclusive and TGFb inhibitor 15%.
Screening COc1ccc(/C=N/NC(=S)Nc2cc(C(F)(F)F)ccc2Cl)cc1 returned HepG2 tox 0.63µM*, S2 tox inactive, IL1B secr inh 12, ATXN2 expr inh -26% and TGFb inhibitor 9%.
For C[C@]12C=CC(=O)C=C1[C@@H](F)C[C@@H]1[C@@H]2[C@@H](O)C[C@@]2(C)[C@H]1CC[C@]2(O)C(=O)CO the results were S2 tox inactive and ATXN2 expr inh -2%.
Screening Cn1cnnc1Sc1ccc(CN2CCOc3ccc(C4=CCCCC4)cc3C2)o1 returned S2 tox inactive.
`COc1cccc(Nc2sc(C(=O)c3ccc(Cl)cc3)c(N)c2C(=O)NCc2ccc(C)cc2)c1` gave HepG2 tox -27% and TGFb inhibitor 13µM*.
COc1ccc(C(=O)/C=C/C(=O)N(CC(=O)NCCC(C)C)Cc2cccs2)c(O)c1 was read as HepG2 tox -17%, IL1B secr inh -88* and TGFb inhibitor -19%.
`CCCCCC(=O)N1C[C@@H](O)[C@H](n2cc(-c3ccc(F)cc3)nn2)C[C@@H]1c1ccc(Cl)cc1` gave HepG2 tox -69%, S2 tox inconclusive, IL1B secr inh -56*, ATXN2 expr inh inconclusive and TGFb inhibitor inconclusive.
Screening CC1=C(CC(=O)c2ccccc2)C(=O)c2ccccc2C1=O returned HepG2 tox 6.3µM*, S2 tox inactive, IL1B secr inh 42, ATXN2 expr inh 6% and TGFb inhibitor 6.3µM*.
Screening Cc1c(Br)cnc2ccccc12 returned HepG2 tox -8% and TGFb inhibitor 0%.
Screening O=C(Nc1ccc(Cl)cc1)Nc1cccc(C(=O)O)c1 returned HepG2 tox -3%, S2 tox inactive, IL1B secr inh -6, ATXN2 expr inh 8.9µM* and TGFb inhibitor 1%.
For CCc1ccc(-n2c(=O)c3sc4ccccc4c3n(CC(=O)N3CCCC3)c2=O)cc1 the results were HepG2 tox 11%, S2 tox inconclusive, ATXN2 expr inh 2% and TGFb inhibitor -10%.
